We go through 40 compounds from PubChem BioAssay (EPA / NIEHS).

“And” between values parts separate entries of the source, which are not always exact repeats. Identical values can stand only once. The source made the active and inactive calls. How the source made its calls: active means hit-call score of the fitted dose curve at least 0.9, where 1 is the maximum; inconclusive means response in the unintended direction; inactive means score below 0.9.

Estrogen receptor (Homo sapiens), sequence (P03372 whole entry, looked up, the tested form may be a part): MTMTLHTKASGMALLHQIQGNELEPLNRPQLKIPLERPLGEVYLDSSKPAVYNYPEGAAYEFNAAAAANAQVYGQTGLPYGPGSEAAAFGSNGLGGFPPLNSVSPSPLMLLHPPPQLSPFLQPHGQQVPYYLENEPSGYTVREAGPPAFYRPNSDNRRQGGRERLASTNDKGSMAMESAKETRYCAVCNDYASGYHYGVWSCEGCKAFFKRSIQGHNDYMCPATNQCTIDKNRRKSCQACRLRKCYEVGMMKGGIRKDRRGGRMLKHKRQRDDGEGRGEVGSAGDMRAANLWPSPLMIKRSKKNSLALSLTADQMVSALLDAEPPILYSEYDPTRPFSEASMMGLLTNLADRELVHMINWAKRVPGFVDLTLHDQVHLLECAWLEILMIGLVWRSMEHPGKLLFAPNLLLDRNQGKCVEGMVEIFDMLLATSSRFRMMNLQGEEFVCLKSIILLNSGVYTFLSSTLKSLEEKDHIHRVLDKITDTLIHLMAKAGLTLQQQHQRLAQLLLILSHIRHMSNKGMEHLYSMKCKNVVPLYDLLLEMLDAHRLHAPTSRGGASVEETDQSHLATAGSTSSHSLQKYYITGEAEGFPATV

This experiment has as its target Estrogen receptor (Homo sapiens) (UniProt P03372). Description: OT_ER_ERaERa_1440: Odyssey Thera (OT) 24-hour HEK293T Protein-Complementation Assay for Estrogen Receptor-alpha/-alpha Homodimer (AID 2283349).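 Further: hits raise fluorescence above DMSO for agonists and antagonists alike.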 How it is done:
OT_ER_ERaERa_1440 is a cell-based assay that uses HEK293T, a human kidney cell line, with measurements taken at 24 hours after chemical dosing in a 384-well plate.OT_ER_ERaERa_1440 is one of one assay component(s) measured or calculated from the OT_ER_ERaERa_1440 assay. It is designed to make measurements of protein fragment complementation, a form of binding reporter, as detected with fluorescence intensity signals by Protein-fragment Complementation technology.Data from the assay component OT_ER_ERaERa_1440 was analyzed into 1 assay endpoint. This assay endpoint, OT_ER_ERaERa_1440, was analyzed in the positive analysis fitting direction relative to DMSO as the negative control and baseline of activity. Using a type of binding reporter, measures of receptor for gain-of-signal activity can be used to understand the binding at the pathway-level as they relate to the gene ESR1. Furthermore, this assay endpoint can be referred to as a primary readout, because the performed assay has only produced 1 assay endpoint. To generalize the intended target to other relatable targets, this assay endpoint is annotated to the nuclear receptor intended target family, where the subfamily is steroidal.
Protein-fragment complementation assay, or PCA, is a method for the identification and quantification of protein-protein interactions. In the PCA, the proteins of interest ("bait" and "prey") are each covalently linked to fragments of a third protein (e.g. DHFR, which acts as a "reporter"). Interaction between the bait and the prey proteins brings the fragments of the reporter protein in close proximity to allow them to form a functional reporter protein whose activity can be measured. The OT ER alpha / ER alpha assay is a homodimer PCA of the ligand binding domain (amino acids 310-547) of human ER alpha stably expressed in HEK293T cells. […] Fluorescent signal in the basal state of the assay is very low and is primarily punctuate and cytoplasmic. Modulation of this assay is quantified as an increase in mean fluorescence intensity in the nucleus (for agonists) or in the nucleus and cytoplasm (antagonists) relative to vehicle controls, and can be quantified on a high content imaging device or a laser scanning cytometer. The latter instrument is favored for this assay because of the rapid mode of data acquisition, the ability to acquire data from the entire cell population in a well (as opposed to a fraction of the well on the high content devices) and the larger dynamic range typically achieved with this instrument. To assess sensitivity of the ER alpha/ER alpha LBD assay to ligand, cells were treated with the ER agonist 17 beta-estradiol (E2) in 10-point concentration- response format for 24 hours and monitored response on a laser scanning plate cytometer (Acumen eX3; TTP Lab Tech).
Take `CC(C)Oc1cc(-n2nc(C(C)(C)C)oc2=O)c(Cl)cc1Cl`: the compound was called inactive.
`O=C(Nc1ccccc1)Nc1ccnc(Cl)c1`: the outcome was inactive.
Regarding `COC(=O)N(OC)c1ccccc1COc1ccn(-c2ccc(Cl)cc2)n1`, the result was inactive.
With `CCON=C(CC)C1=C(O)CC(c2c(C)cc(C)cc2C)CC1=O` (stereo not given), the call was inactive.
As to `C#CCOS(=O)OC1CCCCC1Oc1ccc(C(C)(C)C)cc1` (stereo not given), the compound was classed as inactive.
For the compound `CNC(=S)S`, the result was inactive.
For `CC(Oc1ccc(Cl)cc1Cl)C(=O)O` (stereo not given), the result was inactive.
Still for that read-out and setting: next, `CCOP(=S)(OCC)SCn1c(=O)oc2cc(Cl)ccc21`: “inactive”; `N#CC(CCc1ccc(Cl)cc1)(Cn1cncn1)c1ccccc1` (stereo not given): “inactive”.
Regarding `Cc1cc(Cl)ccc1OCC(=O)O`, the outcome was inactive.
As for `CC(C)C1(C)N=C(c2nc3ccccc3cc2C(=O)O)NC1=O` (stereo not given), the outcome was inactive.
As for `CCCCC(CC)COC(=O)c1ccccc1C(=O)OCC(CC)CCCC` (stereo not given), the AC50 is 66 µM (active).
In the case of `CCCN(CCC)c1c([N+](=O)[O-])cc(S(N)(=O)=O)cc1[N+](=O)[O-]`, the outcome was inactive.
Regarding `Cc1ccc(-c2c(Cl)nc(C#N)n2S(=O)(=O)N(C)C)cc1`, the compound was classed as inactive.
As to `COC(=O)c1ccccc1C(=O)OC`, the compound was called inactive.
Consider `CC(C)(C)c1ccc(CSc2cnn(C(C)(C)C)c(=O)c2Cl)cc1`, for which the result was inactive.
In the case of `N#Cc1nn(-c2c(Cl)cc(C(F)(F)F)cc2Cl)c(N)c1S(=O)C(F)(F)F` (stereo not given), the compound was called inactive.
`C=CCC1=C(C)[C@@H](OC(=O)[C@@H]2[C@@H](C=C(C)C)C2(C)C)CC1=O`: the compound was classed as inactive.
Turning to `CCOc1cc(Oc2ccc(C(F)(F)F)cc2Cl)ccc1[N+](=O)[O-]`, the result was inactive.
Turning to `CC1=C(C(=O)Nc2ccccc2)SCCO1`, the result was inactive.
With `CCNc1nc(Cl)nc(NC(C)C)n1`, the result was inactive.
As to `Fc1ccc(Oc2ccnc3cc(Cl)cc(Cl)c23)cc1`, the compound was classed as inactive.
Consider `CCCC1COC(Cn2cncn2)(c2ccc(Cl)cc2Cl)O1` (stereo not given), for which the compound was called inactive.
As for `COc1ccc(C(c2ccc(OC)cc2)C(Cl)(Cl)Cl)cc1`, the concentration at half-maximal activity (AC50) is 13.8 µM (active) and 21.6 µM (active) and 14.4 µM (active).
As to `O=C(O)COc1nc(Cl)c(Cl)cc1Cl`, the result was inactive.
Consider `COP(N)(=O)SC` (stereo not given), for which the call was inactive.
`CCc1nn(C)c(C(=O)NCc2ccc(C(C)(C)C)cc2)c1Cl`: the result was inactive.
On to `N#Cc1cc(Br)c(O)c(Br)c1`, for which the result was inactive.
With `CCCCOC(=O)c1ccccc1C(=O)OCCCC`, the AC50 was 35.4 µM (active) and 46.5 µM (active) and 60 µM (active).
As to `C=CC1(C)OC(=O)N(c2cc(Cl)cc(Cl)c2)C1=O` (stereo not given), the call was inactive.
Turning to `C=CCC1=C(C)C(OC(=O)C2C(C=C(C)C)C2(C)C)CC1=O` (stereo not given), the compound was classed as inactive.
In the case of `CCCCNC(=O)OCC#CI`, the result was inactive.
`COP(=S)(OC)Oc1nc(Cl)c(Cl)cc1Cl`: the outcome was inactive.
Regarding `O=C(O)c1nc(Cl)ccc1Cl`, the compound was called inactive.
Turning to `CN(C)C(=S)SSC(=S)N(C)C`, the compound was classed as inactive.
With `COC(=O)C=C(C)OP(=O)(OC)OC`, the result was inactive.
For `CCOC(=O)CC(SP(=S)(OC)OC)C(=O)OCC` (stereo not given), the outcome was inactive.
Consider `Oc1ccccc1-c1ccccc1`, for which the compound was called inactive.
Turning to `CNC(=O)ON=CC(C)(C)SC`, the compound was classed as inactive.
For `CON(C)C(=O)Nc1ccc(Cl)c(Cl)c1`, the result was inactive.
